Results taken from PubChem BioAssay AID1347170 (National Center for Advancing Translational Sciences (NCATS), 2019).
Records with an inconclusive call do not appear. A number with no mark means an inactive call. Calls of active or inactive are those of the source. Calls follow the shape of the dose curve; as a rule, active = well fitted cell-killing curve with a large enough effect; inconclusive = small, poorly fitted or top-dose-only effect, or another doubt; inactive = flat fitted curve, though single readings scatter.

Assay: Vero cells viability counterscreen for qRT-PCR qHTS assay of selected Zika virus inhibitors
Settings: CellTiter-Glo ATP luminescence, 24 h; series mostly up to 41.8 µM; activity change, negative = cytotoxicity: at the top concentration
Excerpt: Assay Submitters (PI): Avindra Nath, Ph.D., National Institute of Neurological Disorders and Stroke (NINDS), Bethesda, MD Radhakrishnan Padmanabhan, Ph.D., Georgetown University (GU), Washington D.C. Zika Virus causes congenital defects, including microcephaly and is associated with Guillain-Barre syndrome, eningoencephalitis and myelitis in infected adult. […] Using a target-based approach, we hope to establish a screening paradigm to uncover novel, cell-active NS2B-NS3 protease (Zika Virus) specific inhibitors from NCATS' collection of small molecules using qHTS. […] Four assay panel was created to identify potential Zika Virus inhibitors. Namely, (1) GU unlinked NS2B-NS3 AMC tagged protease qHTS, (2) GU unlinked NS2B-NS3 Rhodamine tagged protease qHTS, (3) NINDS linked NS2B-NS3 AMC tagged protease qHTS, (4) NINDS linked NS2B-NS3 Rhodamine tagged protease qHTS. Inhibitors of the Zika virus primary screens are confirmed using qRT-PCR secondary assays, mCherry orthogonal assay, and Vero cells viability counterscreen. Cytotoxic compounds identified in the Vero cell viability counterscreen were excluded from the list of potential Zika virus inhibitors. Early Translation Branch (ETB) National Center for Advancing Translational Sciences (NCATS), Rockville, MD National Institute of Health (NIH), Bethesda, Maryland
Vero Cell Viability Assay: Vero cell cytotoxicity was determined using a luminescent readout with CellTiter Glo reagent (Promega, Madison, WI), which is based on measuring the ATP content within cells. Briefly, 4 uL of Vero cells at 2.5 x 10^5 cells/mL in DMEM containing 4% FBS were dispensed into 1536-well solid bottom tissue treated white plate using a Multidrop Combi dispenser (Thermo Scientific). Plates were incubated at 37 degrees C, 95% humidity, and 5% CO2 overnight to allow for cell attachment. Compounds were dissolved in DMSO at different concentrations and transferred via pintool (Wako Automation), for a final concentration of 57 uM - 0.029 uM. Plates were again incubated for 24 hours, followed by a 2 uL addition of CellTiter Glo. Finally, plates were incubated for 30 minutes at 37 degrees C and 5% CO2 before being read on a ViewLux (Perkin Elmer) for luminescence.

Compound | activity change, negative = cytotoxicity | Potency
CCCCCc1ccc(/C=C/C(=O)Nc2cc(Cl)ccc2C(=O)O)cc1 | -16.7% [at 31.5 µM] | 
O=C(N/N=C/c1ccc(O)c(O)c1)c1cc2ccccc2cc1O | -8.44% | 
C=C1c2cccc(O)c2C(O)=C2C(=O)[C@]3(O)C(O)=C(C(N)=O)C(=O)[C@@H](N(C)C)[C@@H]3[C@@H](O)[C@H]12 |  | inactive
COc1cnc(-c2ccc(Cn3c(CC(C)(C)C(=O)O)c(SC(C)(C)C)c4cc(OC[C@@H]5Cc6ccccc6N5C(C)=O)ccc43)cc2)nc1 | 0.74% [at 31.5 µM] | 
Cc1ccn(-c2ccc(-c3ncco3)cc2)c(=O)c1-c1ccc2nc(N)ncc2c1 | -2.48% | 
Oc1cc2ccccc2c2ccccc12 |  | 11.2 µM (active)
CCOC(=O)c1ccc(N2C(=O)c3n[nH]c(-c4cccs4)c3C2c2ccc(Cl)cc2Cl)cc1 (stereo not given) |  | 25.1 µM (active)
Cc1ccc2c(=O)c3ccccc3n(CCCN)c2c1C | -11.4% | 
COc1ccccc1-c1cccc(-c2c(O)c3cc(C#N)c(Cl)cc3[nH]c2=O)c1 | 2.73% | 
Cc1nc(C2CCCCC2)c(-c2ccc(S(N)(=O)=O)c(F)c2)o1 | 1.12% | 
CC[C@H](C)[C@H]1O[C@]2(CC[C@@H]1C)C[C@@H]1C[C@@H](C/C=C(\C)[C@@H](O[C@H]3C[C@H](OC)[C@@H](O[C@H]4C[C@H](OC)[C@@H](O)[C@H](C)O4)[C@H](C)O3)[C@@H](C)/C=C/C=C3\CO[C@@H]4[C@H](O)C(C)=C[C@@H](C(=O)O1)[C@]34O)O2 |  | 11.2 µM (active)
Cc1cc(C)cc(C(=O)N(C)[C@H](Cc2ccc(-c3ccccc3)cc2)C(=O)N[C@@H](Cc2c[nH]c3ccccc23)C(=O)O)c1 | 0.744% | 
CN(CC(=O)N(Cc1ccc(C2CCCCC2)cc1)c1ccc(C(=O)O)cc1)S(=O)(=O)c1c(F)c(F)c(F)c(F)c1F |  | 7.94 µM (active)
O=C(O)c1ccc(S(=O)(=O)N(Cc2ccc(OC(F)(F)F)cc2)c2ncc(C(F)(F)F)cc2Cl)cc1 | -6.33% | 
O=C(O)C1(Cc2cccc(Nc3nccs3)n2)CCC(Oc2cccc(Cl)c2F)CC1 (stereo not given) | -0.248% | 
CC(C)=CCc1c2c(c3occ(-c4ccc(O)c(O)c4)c(=O)c3c1O)C=CC(C)(C)O2 |  | 8.91 µM (active)
O=C(O)c1ccc2c(ccc3nn(-c4ccc(/C=C/c5ccc(-n6nc7ccc8cc(C(=O)O)ccc8c7n6)cc5[S+](=O)([O-])[O-])c([S+](=O)([O-])[O-])c4)nc32)c1 | 2.1% [at 31.5 µM] | 
Cc1ccc2nc(NS(=O)(=O)c3ccc(Cl)cc3)c(Nc3ccc(C(=O)O)cc3)nc2c1 | -1.12% | 
COc1ccc(NS(=O)(=O)c2ccc(NS(=O)(=O)c3ccc4c(c3)OCCO4)cc2)cc1 | -23.1% | 
COc1cc(/C=C(\C#N)C(=O)Nc2nnc(C(F)(F)F)s2)ccc1OCc1ccc(C(F)(F)F)cc1C(F)(F)F | 3.82% | 

Compound | activity change, negative = cytotoxicity | Potency
CO[C@H]1C[C@@H](O[C@@H]2/C(C)=C/C[C@@H]3C[C@@H](C[C@]4(CC[C@H](C)[C@@H](C5CCCCC5)O4)O3)OC(=O)[C@@H]3C=C(C)/C(=N/O)[C@H]4OC/C(=C\C=C\[C@@H]2C)[C@]43O)O[C@@H](C)[C@H]1O |  | 25.1 µM (active)
CCc1oc2ccccc2c1C(=O)c1cc(Br)c(O)c(Br)c1 | -18% | 
CN(Cc1ccc(C(=O)O)cc1)c1ccc(OCc2c(-c3c(Cl)cccc3Cl)noc2C2CC2)nc1C(F)(F)F | 13.2% | 
O=C(c1cc(O)c(O)c([N+](=O)[O-])c1)c1ccccc1F | -1.36% | 
CCOC(=O)c1ccc(N2C(=O)c3n[nH]c(-c4cccs4)c3C2c2ccc(C(C)(C)C)cc2)cc1 (stereo not given) | -6.72% [at 31.5 µM] | 
O=C(O)c1cccc(-c2ccc(-c3cn(C(=O)N4CCCCC4Cc4ccccc4)nn3)cc2)c1 (stereo not given) | 7.83% [at 31.5 µM] | 
O=C(Nc1cc(C(F)(F)F)cc(C(F)(F)F)c1)c1cc(Cl)ccc1O | 0.248% | 
CC(=O)Nc1ccc([C@H](C)C(=O)Nc2ncc(C(C)C)s2)cc1 |  | 2.82 µM (active)
CC(C)(O)c1ccccc1CC[C@@H](SCC1(CC(=O)O)CC1)c1cccc(/C=C/c2ccc3ccc(Cl)cc3n2)c1 | 0% | 
O=C(O)Cn1nnc(-c2cc(N3CCC(Oc4cc(F)ccc4Br)CC3)no2)n1 | -3.72% | 
O=C(O)CC1CCC(c2ccc(-c3ccc(Nc4ccc(C(F)(F)F)nc4)cn3)cc2)CC1 (stereo not given) | 1.67% [at 31.5 µM] | 
N#CC1C(=O)Nc2scc(-c3ccc(-c4ccccc4O)cc3)c2C1=O (stereo not given) | 11.9% [at 31.5 µM] | 
COc1cc(C(=O)NS(=O)(=O)c2ccccc2C)ccc1Cc1cn(C)c2ccc(NC(=O)OC3CCCC3)cc12 | -4.59% | 
CN(C)[C@@H]1C(=O)C(C(N)=O)=C(O)[C@@]2(O)C(=O)C3=C(O)c4c(O)cccc4C[C@H]3C[C@@H]12 | -8.19% | 
O=C(O)c1ccc(CCCc2ccc(OCCc3ccc(F)cc3)cc2)o1 | 12.6% [at 31.5 µM] | 
O=C(Nc1ccc(Oc2ccc(Cl)cc2)c(Cl)c1)c1cc(I)cc(I)c1O | 1.12% | 
CCOc1c2c(c(OCC)c3ccccc13)C(=O)N(c1ccc(CC(=O)NS(=O)(=O)c3ccccc3)cc1)C2 | 1.74% | 
O=C(O)Cc1cc(I)c(Oc2ccc(O)c(I)c2)c(I)c1 | -1.74% | 
CC1(C)CCC(C)(C)c2cc3c(cc21)Sc1ccccc1N=C3c1ccc(C(=O)O)cc1 | -1.86% | 
O=C(O)Cc1cccc(OCCCN(Cc2cccc(C(F)(F)F)c2Cl)CC(c2ccccc2)c2ccccc2)c1 | -4.01% | 
